# Measured values from PubChem BioAssay AID652017 (The Scripps Research Institute Molecular Screening Center, 2013).
# Screen size: about 370,000 compounds; about 3,800 (1%) were called active. The full list was thinned out, with actives kept by preference. A number with no mark means an inactive call. No stated cut-off is given here; in the data, active means activation above about 7.8%; inactive means the rest.
# Test: SMARCA2 (BRM) function activators, primary screen, cell-based, luminescence, high throughput (AID 652017);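 further: 0% = vehicle wells and 100% = reference activator wells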
# Details: MG213 cells, MMTV-luciferase reporter, dexamethasone, overnight; at 9.1 µM; hits give high values
row,Compound,activation
1,COc1ccnc(C(=O)N2CCC(Oc3cccnc3)CC2)c1,3.85%
2,Cc1ccc(NC(=O)c2cc(C)nn2-c2ccccc2)c(C)c1,-4.44%
3,O=C(NC1CCC1)c1ccc(C#Cc2cccc(F)c2)c[n+]1[O-],-2.93%
4,COc1ccc(C(=O)Nc2sc(C)c(C)c2CN2CCOCC2)cc1,8.14% (active)
5,Cc1cccc(C)c1NC(=O)c1ccc(CN2CCc3ccccc3C2)cc1,-1.14%
6,COc1cccc(C(=O)Oc2cc(C)[nH]c(=O)c2[N+](=O)[O-])c1,0.69%
7,CC(C)Cc1nnc(NC(=O)CCNC(=O)c2ccccc2Cl)s1,9.18% (active)
8,Cc1ccc(S(=O)(=O)c2c[nH]c3ccc(Cl)cc3c2=O)cc1,10.9% (active)
9,COC(=O)[C@H](C(C)C)N(CCCc1cn(Cc2ccccc2)nn1)S(=O)(=O)c1ccc(F)cc1Br,-0.98%
10,CCC(C)Sc1nc(C)nc2c1c(=O)n(C)c(=O)n2C (configuration not stated),-1.47%
11,CC1CCN(c2ccc(C(=O)O)cc2NS(=O)(=O)c2ccc(Br)s2)CC1,0.67%
12,COc1ccc2nc(/N=C(\N)NC(=O)Nc3ccccc3)nc(C)c2c1,28.8% (active)
13,C=CC(=O)OCCOCCOCCOCCOC(=O)C=C,13.1% (active)
14,Cc1cc(Br)cn2c(Cc3ccccc3C(F)(F)F)c(-c3ccc(Cl)cc3)nc12,3.06%
15,O=C(NCc1ccco1)C1CCCN(S(=O)(=O)c2ccc(Cl)s2)C1 (configuration not stated),-1.17%
16,O=C(CSc1nnc(COc2ccccc2)n1-c1ccc(Cl)cc1)Nc1ccc2c(c1)OCO2,-6.63%
17,COC(=O)Cc1c(C)c2ccc(OCC(=O)NCc3ccc4c(c3)OCO4)cc2oc1=O,2.31%
18,C=CCC(NCCCO)c1cccc(OC)c1OC (configuration not stated),2.11%
19,COc1ccc(Cn2ccc3ccc(-c4ccc5ccn(Cc6ccccc6C)c5c4)cc32)cc1,-1.41%
20,O=C(NCCS(=O)(=O)NCc1ccc(Cl)cc1)c1ccccc1,-0.89%
21,COc1ccc(Cn2cccc(NC(=O)Nc3ccc(C#N)cc3)c2=O)cc1,-4.78%
22,COc1ccc(C(=O)Nc2ccc(C3(C#N)CCCC3)cc2)cc1OC,1.54%
23,CC(=O)Cn1ncc(N2CCOCC2)c(Br)c1=O,-2.3%
24,COCC1CCN(C(=O)C2CCC(=O)N(Cc3cccc(C(F)(F)F)c3)C2)CC1 (configuration not stated),13.1% (active)
25,CCCCNC(=O)C[C@@H]1C(=O)N(CCc2ccc(Cl)cc2)C2=CCCC[C@]21C(=O)OCC,-0.47%
26,O=C(Nc1ccc(OC(F)(F)F)cc1)c1ccc2c(c1)no[n+]2[O-],-7.81%
27,CN1CCC(=NNC(=O)c2ccc(N(Cc3ccc(Cl)cc3)S(C)(=O)=O)cc2)CC1,-1.44%
